Data on 5 compounds can be found in PubChem BioAssay.

The nature of test [1]: yeast TOR pathway RPL19A-GFP modulators, primary screen, cell-based, S. cerevisiae, multiplex flow cytometry (AID 1862; in the data active = percent of DMSO control GFP below about 86%;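 also: lower values mimic rapamycin by blocking the RPL19A rise seen in DMSO cells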). The settings on record: S. cerevisiae RPL19A-GFP strain, flow cytometry fluorescence, 3 h; at 10 µM; stronger effect = lower value. (Flow cytometry measures light scatter and fluorescence of single cells or particles in a stream.)
Test [2] is described as follows: modulators of MEP2-GFP levels in yeast, primary screen, S. cerevisiae, multiplex flow cytometry (AID 1867;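 active = GFP response, as percent of the DMSO control, above the screen-wide mean plus 3 SD, about 139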;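 also: median GFP channel fluorescence of barcode-gated MEP2-GFP cells measured by flow cytometry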). The settings on record: S. cerevisiae MEP2-GFP strain, 3 h, at 10 µM, stronger effect = higher value, 100% means same as DMSO wells.
Test [3] in a line: modulators of CIT2-GFP expression in yeast, primary screen, S. cerevisiae, GFP fusion, multiplex flow cytometry (AID 1870;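 active = percent response above a set limit, the screen-wide mean plus 3 SD, cut at about 130% in these data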;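 also: barcoded CIT2-GFP strain pooled with four other GFP strains with rapamycin as positive control; median GFP fluorescence per well over plate mean of DMSO wells so 100% = DMSO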). The settings on record: 3 h, at 10 µM, stronger effect = higher value.
A short description of test [4]: modulators of LAP4-GFP expression in yeast, primary screen, S. cerevisiae, multiplex flow cytometry (AID 1873). The settings on record: 3 h, at 10 µM, stronger effect = higher value.
Test [5] in a line: modulators of AGP1-GFP expression in yeast TOR pathway, primary screen, cell-based, multiplex flow cytometry, S. cerevisiae (AID 1887;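 active = GFP signal above the screen-wide mean plus 3 SD, that is over about 124.5% of the solvent control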;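 also: AGP1-GFP fusion strain of S. cerevisiae within a five-strain barcoded multiplex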). The settings on record: 3 h, at 10 µM, stronger effect = higher value.
Test [6] in a line: RPL19A-GFP modulators, yeast TOR pathway, confirmation, cell-based, S. cerevisiae, flow cytometry, cherry picks, mother/daughter gates (AID 2270;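 active = GFP response below 50% of the DMSO control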). The settings on record: S. cerevisiae RPL19A-GFP strain, 3 h, at 10 µM, stronger effect = lower value, 100 = same GFP as DMSO wells.
Test [7] is described as follows: LAP4-GFP expression modulators in yeast, confirmation, cell-based, cherry picks, flow cytometry, mother/daughter gates (AID 2271;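 active = GFP response above 150% of the DMSO control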;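 also: ratio of sample to DMSO plate mean so 100% equals DMSO level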). The settings on record: S. cerevisiae LAP4-GFP strain, 3 h, at 10 µM, stronger effect = higher value, 100 means same as DMSO control.
Test [8] is described as follows: modulators of MEP2-GFP levels in yeast, confirmation, S. cerevisiae, flow cytometry GFP, cherry picks (AID 2272;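 active = GFP response above 150% of the DMSO control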;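 also: ratio of well signal to plate DMSO mean so 100% equals DMSO level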). The settings on record: S. cerevisiae MEP2-GFP strain, 3 h, at 10 µM, stronger effect = higher value.
The nature of test [9]: modulators of CIT2-GFP expression in yeast, confirmation, S. cerevisiae, GFP fusion, cherry picks, mother/daughter gates (AID 2274;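 active = GFP response above 150% of the DMSO level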). The settings on record: S. cerevisiae CIT2-GFP strain, flow cytometry, 3 h, at 10 µM, stronger effect = higher value.
Test [10] in a line: inhibitors of CD8+ T cell-vesicle binding, pilot screen, LFA-1/ICAM-1 modulator project, MLPCN validation set, flow cytometry (AID 2523;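 active = response below a set limit, under 55% cells CD8-positive and vesicle-bound, and CD8 cells' 90th-percentile brightness under 279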;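 as to vesicle binding response: mean PE anti-B7-1 fluorescence of CD8+ cells relative to row control; 100% = QL9-loaded vesicles with DMSO vehicle in the same plate row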). The settings on record: 2C mouse CD8+ T cells, at 7 µM, stronger effect = lower value; double positive events: measured here: CD8+/vesicle+ event percentage.
Where [11] appears, read: measured here: daughter cell gate.
Setting [12] is: measured here: mother cell gate.
Where [13] appears, read: measured here: daughter cell gate response.
Setting [14] is: measured here: mother cell gate response.

“And” between values parts separate entries of the source, which are not always exact repeats. Equal entries are not always repeated. Records with an inconclusive call do not appear. Some structures have more than one record in an assay (separate samples or runs), and their calls can disagree. The source made the active and inactive calls.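 The calls were made as follows, unless noted: active = GFP signal, as percent of the solvent control, above the screen mean plus 3 SD, about 149; inconclusive = no reading because the compound's own fluorescence upset strain identification; inactive = the rest.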

For the compound `C[n+]1ccccc1/C=N/O`, in test [1], the percent of DMSO control GFP is 99.2% (inactive) and 98.9% (inactive). Further, the GFP response vs DMSO in test [2] was 143% (active) and 101% (inactive); in test [4] it was 90.2% (inactive) and 97% (inactive); in test [6], 99% (inactive); in test [6] (setting [11]), 99.5%; in [6] (setting [12]), 99.6%; in test [8], 100% (inactive). The percent response of DMSO control in [3] was 101% (inactive) and 95.5% (inactive). Further, the GFP response, % of DMSO was 98.2% (inactive) and 98.3% (inactive) in test [5]; 111% (inactive) in test [9]; 108% in test [9] (setting [11]); 112% in [9] (setting [12]). Also, the GFP response relative to DMSO was 98.7% (inactive) in test [7], 100% in [7] (setting [13]) and 101% in test [7] (setting [14]). In addition, the double positive events in [10] was 60.5% and 64%. Besides, the vesicle binding response in test [10] is 142% (inactive) and 180% (inactive).

On to `OC(CCN1CCCCC1)(c1ccccc1)c1ccccc1`, for which, in [1], the percent of DMSO control GFP was 92.8% (inactive). The GFP response vs DMSO in test [2] is 126% (inactive); in test [4], 86.9% (inactive); in test [6], 100% (inactive); in test [6] (setting [11]) it was 99%; in test [6] (setting [12]), 102%; in [8], 100% (inactive). In addition, the percent response of DMSO control in test [3] is 128% (active). For the same compound, the GFP response, % of DMSO is 91.9% (inactive) in test [5], 96.5% (inactive) in test [9], 96.5% in test [9] (setting [11]) and 85.8% in test [9] (setting [12]). For the same compound, the GFP response relative to DMSO in test [7] is 95% (inactive); in [7] (setting [13]), 97.2%; in [7] (setting [14]), 95.2%. The double positive events in [10] is 62.7%. Besides, in test [10], the vesicle binding response was 152% (inactive).

`CS(=O)(=O)Nc1cccc(C(=O)CC2(O)C(=O)Nc3ccc(Br)cc32)c1` (stereo not given): the percent of DMSO control GFP in test [1] is 85.9% (inactive). The GFP response vs DMSO in test [2] was 150% (active); in test [4] it was 139% (inactive); in test [6], 101% (inactive); in [6] (setting [11]), 92.4%; in test [6] (setting [12]) it was 96.2%; in test [8], 99% (inactive). Moreover, the percent response of DMSO control in [3] was 142% (active). For the same compound, the GFP response, % of DMSO in [5] was 129% (active); in [9], 100% (inactive); in test [9] (setting [11]), 90.2%; in test [9] (setting [12]), 90.7%. Moreover, the GFP response relative to DMSO in test [7] is 98.2% (inactive); in [7] (setting [13]), 95.9%; in test [7] (setting [14]), 96.2%. This compound also came in with a double positive events in test [10] of 57.6%. The vesicle binding response in test [10] is 34.1% (inactive).

For the compound `CC(=O)[C@H]1CC[C@H]2[C@@H]3CCC4=CC(=O)CC[C@]4(C)[C@H]3CC[C@]12C`, the percent of DMSO control GFP in [1] is 100% (inactive). Further, the GFP response vs DMSO was 108% (inactive) in [2]; 94.8% (inactive) in [4]; 99.9% (inactive) in [6]; 99.3% in test [6] (setting [11]); 100% in test [6] (setting [12]); 99.5% (inactive) in [8]. Further, the percent response of DMSO control in test [3] is 98.6% (inactive). Moreover, the GFP response, % of DMSO in test [5] was 104% (inactive); in test [9] it was 97.8% (inactive); in [9] (setting [11]), 96.4%; in [9] (setting [12]) it was 98%. Besides, the GFP response relative to DMSO was 100% (inactive) in test [7], 97.9% in [7] (setting [13]) and 101% in [7] (setting [14]). In addition, the double positive events in test [10] was 64%. The vesicle binding response in test [10] is 119% (inactive).

Turning to `COc1ccc(-c2[nH]ncc2CN(CCO)Cc2cccs2)c(F)c1`, the percent of DMSO control GFP in [1] is 102% (inactive). For the same compound, the GFP response vs DMSO in [2] is 105% (inactive); in test [4], 99.1% (inactive); in test [6] it was 96.8% (inactive); in test [6] (setting [11]), 97.4%; in test [6] (setting [12]) it was 98.4%; in test [8], 100% (inactive). Also, the percent response of DMSO control in test [3] is 104% (inactive). For the same compound, the GFP response, % of DMSO is 105% (inactive) in test [5], 99.7% (inactive) in test [9], 103% in [9] (setting [11]) and 99.7% in [9] (setting [12]). Besides, the GFP response relative to DMSO in test [7] is 94.1% (inactive); in [7] (setting [13]), 94.4%; in [7] (setting [14]), 94%. The compound also showed a double positive events in test [10] of 62.7%. Further, the vesicle binding response in test [10] is 142% (inactive).
